# Values without a mark were called inactive. Inconclusive results are not listed. Entries that show only a call come without a potency. The source made the active and inactive calls. Unless noted, calls follow the shape of the dose curve; as a rule, active = well fitted curve in the direction sought with a large enough effect in the repeat runs; inconclusive = weak or mixed curves; inactive = no such curve, though single readings can be large; an effect the other way counts as inactive or inconclusive.
# Experiments:
# [1] = qHTS assay to identify small molecule agonists of the hypoxia (HIF-1) signaling pathway - cell viability counter screen (AID 1224844; calls by dose curve; also: nearly all actives have a fitted effect of over 50% in size)
# Procedure, shortened: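 CellTiter-Glo luminescence read-out, 30 min RT, taken in the same wells as the beta-lactamase HRE reporter assay; HRE-bla ME-180 cells, 0.5% dialyzed FBS, 17 hr compound treatment at 37C, 5% CO2.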
# [2] = qHTS assay to identify small molecule agonists of H2AX (AID 1224845; active = well fitted activation curve with a large enough effect in the signal ratio in the repeat runs, not every such curve was filed as active; the % refers to the signal ratio; also: potency is read from the fitted curve at half-maximal effect)
# Procedure, shortened: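 Wild-type CHO-K1 cells, plated overnight, exposed 3hr at 37C to 15 concentrations (0.76% DMSO final). Lysed, then HTRF anti-pH2AX (S139) cryptate and anti-H2AX-d2 antibodies, 24 hr room temperature; 665/620 nm emission read.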
# [3] = qHTS assay to identify small molecule agonists of the hypoxia (HIF-1) signaling pathway (AID 1224846; active = well fitted activation curve with a large enough effect in the signal ratio in the repeat runs, not every such curve was filed as active; the % refers to the signal ratio)
# Procedure, shortened: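 Beta-lactamase FRET read-out (CCF4-AM substrate) from ME-180 cells carrying an HRE-driven bla reporter, after 17 hrs compound exposure at 37C/5% CO2. Cells were seeded at 2,000 per well in 0.5% dialyzed FBS medium and preincubated 5 hrs.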
# [4] = qHTS assay to identify small molecule agonists of H2AX - cell viability counter screen (AID 1224847; calls by dose curve; also: top concentration of the series differs between compounds; nearly all actives have a fitted effect of over 30% in size)
# Procedure, shortened: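 After overnight plating of 1000 CHO-K1 cells per well, a 15-concentration compound series was applied for 3 hr at 37C. Luminescence from CellTiter-Glo, read following 30 min at room temperature, reflected cell viability.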
# [5] = qHTS RealTime-Glo MT Cell Viability Assay in HepG2 cells - 24 hour (AID 1224867); also: nearly all actives have a fitted effect of over 50% in size
# Procedure, shortened: (§1)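 HepG2 cells (600/well) were dispensed with RealTime-Glo reagents, incubated 5 h at 37 °C, then treated with compounds in DMSO for up to 40 h. Nonlytic NanoLuc luminescence reflecting viable cells was read at each stated time point.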
# [6] = qHTS RealTime-Glo MT Cell Viability Assay in HEK293 cells - 32 hour (AID 1224868); also: nearly all actives have a fitted effect of over 50% in size; also: potency is read from the fitted curve at half-maximal effect
# Procedure, shortened: (§2)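 HEK293 cells seeded with NanoLuc/prosubstrate reagent, rested 5 h at 37 C, then dosed and kept at 37 C up to 40 h. Nonlytic real-time luminescence from viable cells read at 0, 8, 16, 24, 32 and 40 h.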
# [7] = A CellTox Green Cytotoxicity Assay to monitor cytotoxicity in HEK293 cells - 0 hour (AID 1224869); also: nearly all actives have a fitted effect of over 50% in size
# Procedure, shortened: (§3)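 Read-out: fluorescence of a cell-impermeant cyanine dye staining DNA of dead cells, proportional to cytotoxicity. HEK293, 600 cells/well with reagent, compound (23 nL DMSO) added after 5 h; reads at 0, 8, 16, 24, 32, 40 h.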
# [8] = A CellTox Green Cytotoxicity Assay to monitor cytotoxicity in HEK293 cells - 40 hour (AID 1224871); also: nearly all actives have a fitted effect of over 45% in size
# Procedure, shortened: as §3
# [9] = qHTS RealTime-Glo MT Cell Viability Assay in HEK293 cells - 16 hour (AID 1224872); also: nearly all actives have a fitted effect of over 50% in size; also: potency is read from the fitted curve at half-maximal effect
# Procedure, shortened: as §2
# [10] = qHTS RealTime-Glo MT Cell Viability Assay in HepG2 cells - 8 hour (AID 1224873); also: nearly all actives have a fitted effect of over 55% in size
# Procedure, shortened: (§4)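 HepG2 cells (600/well) mixed with RealTime-Glo MT reagent, settled 5 h at 37 C/5% CO2 before compound addition. Nonlytic NanoLuc luminescence from viable-cell prosubstrate reduction read repeatedly during 40 h treatment at 37 C.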
# [11] = A CellTox Green Cytotoxicity Assay to monitor cytotoxicity in HEK293 cells - 24 hour (AID 1224875); also: nearly all actives have a fitted effect of over 45% in size
# Procedure, shortened: as §3
# [12] = A CellTox Green Cytotoxicity Assay to monitor cytotoxicity in HepG2 cells - 16 hour (AID 1224876); also: nearly all actives have a fitted effect of over 45% in size
# Procedure, shortened: (§5)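 HepG2, 600 cells/well premixed w/ CellTox Green; 5 h settle, 37 C/5% CO2; pintool cpd add (DMSO); 37 C, 40 h; fluorescence read at 0, 8, 16, 24, 32, 40 h.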
# [13] = qHTS RealTime-Glo MT Cell Viability Assay in HepG2 cells - 32 hour (AID 1224877); also: nearly all actives have a fitted effect of over 55% in size
# Procedure, shortened: as §1
# [14] = A CellTox Green Cytotoxicity Assay to monitor cytotoxicity in HepG2 cells - 24 hour (AID 1224878); also: nearly all actives have a fitted effect of over 45% in size
# Procedure, shortened: as §5
# [15] = A CellTox Green Cytotoxicity Assay to monitor cytotoxicity in HepG2 cells - 40 hour (AID 1224879); also: nearly all actives have a fitted effect of over 40% in size
# Procedure, shortened: as §5
# [16] = qHTS assay to identify small molecule antagonists of the estrogen related receptor (ERR) signaling pathway from Tox21 library (AID 1224848); also: nearly all actives have a fitted effect of over 50% in size; also: potency is read from the fitted curve at half-maximal effect
# Procedure, shortened: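 Quantitative high-throughput format: ERR reporter cells (2,000/well) pre-incubated 6 h, treated 18 h at 37 C with compounds in DMSO alongside positive and negative controls, then read by ONE-Glo luminescence.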
# [17] = qHTS assay to identify small molecule agonists of the estrogen related receptor (ERR) signaling pathway from Tox21 library (AID 1224849; calls by dose curve; also: nearly all actives have a fitted effect of over 15% in size); conditions: ERR reporter cell line, ONE-Glo luciferase, 18 h; at 92.4 µM (top of the series) unless noted
# Procedure, shortened: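 Luminescence readout (ONE-Glo, 30 min RT) after 18 h compound exposure at 37 C of NTP-supplied ERR reporter cells; cells were plated 6 h before compound addition by pin tool.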
# [18] = qHTS RealTime-Glo MT Cell Viability Assay in HepG2 cells - 40 hour (AID 1224870); also: nearly all actives have a fitted effect of over 50% in size
# Procedure, shortened: as §4
# [19] = qHTS RealTime-Glo MT Cell Viability Assay in HEK293 cells - 40 hour (AID 1224874); conditions: RealTime-Glo luminescence; max response: active compounds read low; also: nearly all actives have a fitted effect of over 50% in size; also: potency is read from the fitted curve at half-maximal effect
# Procedure, shortened: (§6)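 Luminescence readout at each listed time point; HEK293, 600 cells/well, RealTime-Glo MT reagent added with cells; compounds pinned (23 nL in DMSO) after 5 h at 37 C; continuous culture at 37 C.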
# [20] = qHTS RealTime-Glo MT Cell Viability Assay in HEK293 cells - 0 hour (AID 1224880)
# Procedure, shortened: as §6
smiles,measurement,setting,value
CCN(CC)C(C)CN1c2ccccc2Sc2ccccc21 (centres undefined),Potency,[1],inactive
same,Potency,[2],inactive
same,outcome,[3],inactive
same,Potency,[4],inactive
same,Potency,[5],inactive
same,Potency,[6],inactive
same,Potency,[7],inactive
same,Potency,[8],inactive
same,Potency,[9],inactive
same,Potency,[10],inactive
same,Potency,[11],inactive
same,Potency,[12],inactive
same,Potency,[13],inactive
same,Potency,[14],inactive
same,Potency,[15],inactive
Oc1ccc(Cc2ccccc2)cc1,Potency,[1],inactive
same,Potency,[2],inactive
same,outcome,[3],inactive
same,Potency,[16],inactive
same,"activity change, positive = activation",[17],2.56%
same,Potency,[5],inactive
same,Potency,[6],36 µM (active)
same,Potency,[7],inactive
same,Potency,[18],inactive
same,Potency,[9],36 µM (active)
same,Potency,[10],inactive
same,Potency,[19],40.4 µM (active)
same,Potency,[12],inactive
same,Potency,[13],inactive
same,Potency,[20],inactive
CCOc1ccc2[nH]cc(C(=O)NCc3ccccc3)c(=O)c2n1,Potency,[1],inactive
same,Potency,[2],inactive
same,outcome,[3],inactive
same,Potency,[16],24.3 µM (active)
same,"activity change, positive = activation",[17],-48.4%
same,Potency,[5],inactive
same,Potency,[7],inactive
same,Potency,[8],inactive
same,Potency,[9],inactive
same,max response,[19],-23.2%
same,Potency,[11],inactive
same,Potency,[12],inactive
same,Potency,[13],inactive
same,Potency,[14],inactive
same,Potency,[20],inactive
FC(F)(F)C(F)(F)C(F)(F)C(F)(F)C(F)(F)C(F)(F)CCI,Potency,[1],inactive
same,Potency,[2],inactive
same,outcome,[3],inactive
same,Potency,[4],inactive
same,Potency,[5],inactive
same,Potency,[7],inactive
same,Potency,[18],inactive
same,Potency,[8],inactive
same,Potency,[9],inactive
same,Potency,[10],inactive
same,max response,[19],-0.265%
same,Potency,[11],inactive
same,Potency,[12],inactive
same,Potency,[13],inactive
same,Potency,[14],inactive
same,Potency,[15],inactive
same,Potency,[20],inactive
C=C(C)C(=O)OCCOc1ccccc1,Potency,[1],inactive
same,Potency,[2],inactive
same,outcome,[3],inactive
same,Potency,[16],inactive
same,"activity change, positive = activation",[17],3.64%
same,Potency,[5],inactive
same,Potency,[6],inactive
same,Potency,[7],inactive
same,Potency,[18],inactive
same,Potency,[9],inactive
same,Potency,[10],inactive
same,max response,[19],8.99%
same,Potency,[11],inactive
same,Potency,[12],inactive
same,Potency,[13],inactive
same,Potency,[14],inactive
same,Potency,[15],inactive
same,Potency,[20],inactive
c1ccc(CNCc2ccccc2)cc1,Potency,[1],inactive
same,Potency,[2],inactive
same,outcome,[3],inactive
same,Potency,[4],inactive
same,Potency,[5],inactive
same,Potency,[6],inactive
same,Potency,[7],inactive
same,Potency,[9],inactive
same,Potency,[10],inactive
same,max response,[19],-7.12%
same,Potency,[12],inactive
same,Potency,[13],inactive
same,Potency,[14],inactive
same,Potency,[15],inactive
same,Potency,[20],inactive
CC1=CCC(C(C)C)C=C1 (centres undefined),Potency,[1],inactive
same,Potency,[2],inactive
same,outcome,[3],inactive
same,Potency,[4],inactive
same,Potency,[5],inactive
same,Potency,[6],inactive
same,Potency,[7],inactive
same,Potency,[18],inactive
same,Potency,[9],inactive
same,Potency,[10],inactive
same,Potency,[12],inactive
same,Potency,[13],inactive
same,Potency,[14],inactive
same,Potency,[15],inactive
N[C@H]1C(O)O[C@H](CO)[C@H](O)[C@@H]1O (some centres undefined),Potency,[1],inactive
same,Potency,[2],inactive
same,outcome,[3],inactive
same,Potency,[16],inactive
same,"activity change, positive = activation",[17],1.03%
same,Potency,[5],inactive
same,Potency,[6],inactive
same,Potency,[7],inactive
same,Potency,[8],inactive
same,Potency,[9],inactive
same,Potency,[10],inactive
same,max response,[19],9.12%
same,Potency,[11],inactive
same,Potency,[12],inactive
same,Potency,[13],inactive
same,Potency,[15],inactive
same,Potency,[20],inactive
CC(=O)OCCc1ccccc1,Potency,[1],inactive
same,Potency,[2],inactive
same,outcome,[3],inactive
same,Potency,[4],inactive
same,Potency,[5],inactive
same,Potency,[6],inactive
same,Potency,[7],inactive
same,Potency,[8],inactive
same,Potency,[9],inactive
same,Potency,[10],inactive
same,max response,[19],10.1%
same,Potency,[11],inactive
same,Potency,[12],inactive
same,Potency,[13],inactive
same,Potency,[14],inactive
same,Potency,[15],inactive
same,Potency,[20],inactive
CCOC(=O)CC(=O)c1cc(F)c(Cl)nc1Cl,Potency,[1],inactive
same,Potency,[2],inactive
same,outcome,[3],inactive
same,Potency,[4],inactive
same,Potency,[5],inactive
same,Potency,[7],inactive
same,Potency,[18],inactive
same,Potency,[10],inactive
same,Potency,[12],inactive
same,Potency,[13],inactive
same,Potency,[14],inactive
same,Potency,[15],inactive
O=C(O)/C=C/c1cnc[nH]1,Potency,[1],inactive
same,Potency,[2],inactive
same,outcome,[3],inactive
same,Potency,[4],inactive
same,Potency,[5],inactive
same,Potency,[6],inactive
same,Potency,[7],inactive
same,Potency,[8],inactive
same,Potency,[9],inactive
same,Potency,[10],inactive
same,max response,[19],-5.16%
same,Potency,[11],inactive
same,Potency,[12],inactive
same,Potency,[13],inactive
same,Potency,[15],inactive
same,Potency,[20],inactive
CCCCC(CC)(CO)CO,Potency,[1],inactive
same,Potency,[2],inactive
same,outcome,[3],inactive
same,Potency,[4],inactive
same,Potency,[5],inactive
same,Potency,[7],inactive
same,Potency,[18],inactive
same,Potency,[8],inactive
same,Potency,[9],inactive
same,Potency,[10],inactive
same,max response,[19],-0.853%
same,Potency,[11],inactive
same,Potency,[12],inactive
same,Potency,[13],inactive
same,Potency,[14],inactive
same,Potency,[15],inactive
same,Potency,[20],inactive
CC(C)CCCCCCOC(=O)c1ccc(C(=O)OCCCCCCC(C)C)c(C(=O)OCCCCCCC(C)C)c1,Potency,[1],inactive
same,Potency,[2],inactive
same,outcome,[3],inactive
same,Potency,[4],inactive
same,Potency,[5],inactive
same,Potency,[6],inactive
same,Potency,[7],inactive
same,Potency,[8],inactive
same,Potency,[9],inactive
same,Potency,[10],inactive
same,max response,[19],-0.306%
same,Potency,[11],inactive
same,Potency,[12],inactive
same,Potency,[13],inactive
same,Potency,[14],inactive
same,Potency,[15],inactive
CC(C)(C)c1ccc(S)cc1,Potency,[1],inactive
same,Potency,[2],inactive
same,outcome,[3],inactive
same,Potency,[4],inactive
same,Potency,[5],inactive
same,Potency,[6],inactive
same,Potency,[7],inactive
same,Potency,[8],inactive
same,Potency,[9],inactive
same,Potency,[10],inactive
same,max response,[19],-0.358%
same,Potency,[12],inactive
same,Potency,[13],inactive
same,Potency,[20],inactive
Cc1ccccc1N=Nc1ccc(N=Nc2c(O)ccc3ccccc23)c(C)c1,Potency,[1],inactive
same,Potency,[2],inactive
same,outcome,[3],inactive
same,"activity change, positive = activation",[17],11.4% [at 42.5 µM]
same,Potency,[5],inactive
same,Potency,[6],inactive
same,Potency,[7],inactive
same,Potency,[18],inactive
same,Potency,[9],inactive
same,Potency,[10],inactive
same,max response,[19],1.3%
same,Potency,[11],inactive
same,Potency,[12],inactive
same,Potency,[13],inactive
same,Potency,[14],inactive
same,Potency,[15],inactive
Oc1ccc(Sc2ccc(O)cc2)cc1,Potency,[1],inactive
same,Potency,[2],83.9 µM (active)
same,outcome,[3],inactive
same,Potency,[5],inactive
same,Potency,[7],inactive
same,Potency,[18],inactive
same,Potency,[8],inactive
same,Potency,[10],inactive
same,Potency,[19],22.9 µM (active)
same,Potency,[11],inactive
same,Potency,[12],inactive
same,Potency,[13],inactive
same,Potency,[14],inactive
same,Potency,[15],inactive
same,Potency,[20],inactive
CNCC[C@@H](Oc1ccccc1C)c1ccccc1,Potency,[1],inactive
same,Potency,[2],inactive
same,Potency,[4],inactive
same,"activity change, positive = activation",[17],-15.2% [at 42.5 µM]
same,Potency,[5],inactive
same,Potency,[6],inactive
same,Potency,[7],inactive
same,Potency,[18],inactive
same,Potency,[8],inactive
same,Potency,[9],inactive
same,Potency,[10],inactive
same,max response,[19],-5.29%
same,Potency,[13],inactive
same,Potency,[14],inactive
same,Potency,[15],inactive

# — PubChem BioAssay (Tox21)
